# DAX1 inh-1 – NR0B1 (DAX1) inhibition | P51843 | HEK293 Gal4-DAX1 luciferase reporter, luminescence | inhibition, % at 6.75 µM | hit rate 0.99% among 340,000;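 active = inhibition above the mean over all tested compounds plus 3 SD, cut at about 4.2% in these data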;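 also: 0% = DAX1-transfected cells with DMSO and 100% = empty-vector control cells with DMSO; inhibition shows as a rise in luminescence from relieved DAX1 repression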
# Target sequence (P51843 207-470 limits assumed): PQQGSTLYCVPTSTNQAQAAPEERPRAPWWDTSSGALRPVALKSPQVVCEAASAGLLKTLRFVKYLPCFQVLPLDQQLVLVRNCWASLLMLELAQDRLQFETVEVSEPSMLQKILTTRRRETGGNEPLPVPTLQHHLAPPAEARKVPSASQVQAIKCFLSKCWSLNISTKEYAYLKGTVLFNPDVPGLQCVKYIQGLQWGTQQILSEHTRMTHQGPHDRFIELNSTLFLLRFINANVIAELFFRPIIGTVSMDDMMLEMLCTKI
# hcDAF12 agonist – activators of H. contortus DAF-12 nuclear receptor; HEK293 hcDAF-12 lit1-tk-luc reporter, luminescence; 0% DMSO, 100% Δ7-dafachronic acid; hit rate 1.4% among 370,000; AID 652067; activation, % at 6.8 µM;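 active = activation above the mean of all tested compounds plus 3 SD, cut at about 5.5% in these data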;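 also: 100% = response to 3 µM Δ7-dafachronic acid high control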
# ssDAF-12 act – activates DAF-12 receptor from parasite S. stercoralis | HEK293 ssDAF-12/GRIP1 lit1-tk-luc reporter, luminescence; % of 3 µM dafachronic acid response | activation, % at 6.8 µM | hit rate 1% among 370,000;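 active = activation above the mean over all tested compounds plus 3 SD, cut at about 0.9% in these data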;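 also: 0% = DMSO-only wells and 100% = 3 µM delta7-dafachronic acid wells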
# DAX1 inh-2 – inhibitors of DAX1 repression of SF-1 activated StAR promoter; HEK293T StAR-luciferase reporter, SF-1/DAX-1 repression relief; inhibition, % at 6.8 µM; hit rate 1.1% among 370,000; AID 652010;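 active = inhibition above the mean over all tested compounds plus 3 SD, cut at about 3.6% in these data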;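 also: 0% = DAX-1 cells with DMSO and 100% = cells lacking DAX-1 with DMSO; higher inhibition means more luminescence from relief of DAX-1 repression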
# hgDAF-12 ag – agonists of H. glycines DAF-12 nuclear receptor; hit rate 1.8% among 370,000; HEK293 GAL4-hgDAF12 UAS-luciferase reporter, agonist luminescence; normalized to butyrate control; activation, % at 6.8 µM; AID 687014;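 active = activation above a cutoff set at the mean of all screened compounds plus 3 SD, cut at about 10% in these data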;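 also: 0% = DMSO wells and 100% = sodium butyrate wells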
# * = called active by the depositor; x = not tested or not shown. Rows were chosen to be rich in hits. Some 4.1% of all compounds tested hit in one or more screens of this group.
SMILES,DAX1 inh-1,hcDAF12 agonist,ssDAF-12 act,DAX1 inh-2,hgDAF-12 ag
Cc1ccc(-n2c(=S)[nH]c3ccc(C)cc3c2=O)cc1,1,0,-1,0,-2
Cc1c(C(c2ccccc2Cl)c2c(O)c3ccccc3oc2=O)c(=O)n(-c2ccccc2)n1C (configuration not stated),4.3*,-1,-1,0,-2
O=C1NC(=O)C(=Cc2cc(Cl)ccc2OCc2ccc(C(=O)O)cc2)C(=O)N1,5.5*,-1,-2,0,-1
CC1CCCCN1CC(O)c1c[nH]c2ccccc12 (configuration not stated),4,6.4*,0,0,1
Cc1ccc(S(=O)(=O)Cc2ccc(C(=O)N3CCC4(CC3)OCCO4)o2)cc1,1,5.8*,-1,0,0
COc1ccc(N2C(=O)NC(=O)/C(=C/c3cccc(OC(=O)c4cccs4)c3)C2=O)cc1Cl,x,5.8*,-1,0,1
Fc1cccc(-c2ccc3c(c2)CNCc2cnnn2-3)c1,x,-1,-1,-1,-2
COC(=O)CSC1=NN1c1cc(C)nc(N)n1,4.7*,0,-2,0,1
CN(C)c1ccc(CCN2CCOCC2)cc1,1,3,1.2*,1,11*
Nc1ccccc1C(=O)OCc1ccc([N+](=O)[O-])cc1,-1,2,-1,0,11*
COc1ccc2c(c1)NP(=S)(c1ccccc1)N2C (configuration not stated),5.3*,3,0,4.5*,10
O=C1NC(=O)N(Cc2ccccc2)C(=O)/C1=C/N1CCCc2ccccc21,3,5.8*,0,0,4
S=P1(Oc2ccccc2)Nc2ccccc2N1,2,3,0,2,12*
COc1ccc(-n2c(=O)[nH]c3ccccc3c2=O)c(OC)c1,0,-2,-1,1,-3
CC1CCCCN1Cc1c[nH]c2ccccc12 (configuration not stated),2,5,0,0,0
Cc1cc(C)cc(NC(=O)CCNC(=O)N2C[C@H]3C[C@@H](C2)c2cccc(=O)n2C3)c1,4.3*,-2,-2,0,-3
Cc1ccsc1C(=O)C1CCCN(Cc2cnn(C)c2)C1 (configuration not stated),-1,0,-1,0,-4
CC(=O)c1cccc(OCC(=O)N2CCN(CC(=O)Nc3cccc(F)c3)CC2)c1,0,-1,-2,1,0
COc1cc2c(c(OC)c1OC)-c1ccc(O)c(=O)cc1C(NC(C)=O)CC2 (configuration not stated),6.4*,1,0,1,-5
N/C(=N\N=C\c1ccc(O)cc1O)N[N+](=O)[O-],-1,0,-1,0,0
COc1cc(C(=O)OC2C[C@H]3CC[C@@H](C2)N3)ccc1O (some centres not stated),1,-1,-1,0,-1
COc1cc(/C=C/C(=O)c2c(O)n(CCc3ccccc3)c(=O)[nH]c2=O)ccc1O,0,0,-1,0,0
COc1ccc2c(c1)C(NC(C)=O)CCc1cc(OC)c(OC)c(OC)c1-2 (configuration not stated),1,0,0,3.9*,-3
Cc1ccsc1C(=O)C1CCCN(CCO)C1 (configuration not stated),4.8*,0,0,0,-4
CN1C(=O)NC(=O)[C@]2(Cc3ccccc3N3CCN(c4ccccc4)CC32)C1=O (some centres not stated),2,4,0,2,8
CN1C[C@H](O)[C@H]2C[C@@H]1c1ccccc1O2,x,-1,-1,1,-3
COc1cc(/C=C/[N+](=O)[O-])ccc1OC(=O)c1cccnc1,0,5,1.3*,0,-2
O=P(O)(Oc1ccccc1)OC(c1ccccc1)C(F)(F)F (configuration not stated),0,-1,0,0,-1
Cc1ncoc1C(=O)NCC1=C(c2ccc(S(C)(=O)=O)cc2)C[C@@H]2CC[C@H]1N2Cc1ccco1,1,0,-1,1,3
CN1C(=O)C(=Cc2ccccc2OCc2ccc(Cl)cc2)C(=O)N(C)C1=O,-2,1,-1,1,4

# Screening results: PubChem, The Scripps Research Institute Molecular Screening Center
